Experimental data taken from PubChem BioAssay AID1479 (National Center for Advancing Translational Sciences (NCATS), 2009).
About 820 (0.29%) of roughly 280,000 compounds were called active. Another 1% or so got no clear call; they are omitted. Calls come from the whole dose curve; as a rule, active = well fitted curve in either direction with a large enough effect; inconclusive = small, poorly fitted or top-dose-only effect; inactive = flat fitted curve, though single readings scatter. Shown is part of a subset that was picked to be rich in actives.

assay: Total Fluorescence Counterscreen for Inhibitors of the Interaction of Thyroid Hormone Receptor and Steroid Receptor Coregulator 2; conditions: TRb/SRC2 Texas Red total fluorescence interference; series mostly up to 106 µM; fluorescence change, negative = quenching: at the top concentration
Outline: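 Human TRβ ligand-binding domain (0.6 uM) and Texas Red SRC2 peptide (20 nM) in Tris buffer with 1 uM T3 and 5% DMSO were incubated with pinned compound for 5 hr at ambient temperature. Total fluorescence was computed as S + 2P (555/632 nm).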
% is set by controls: 0 for no effect and ±100 for the full control effect; potency is the fitted concentration of half-maximal effect; tags give direction and shape of the fitted curve or compound fluorescence and quenching.

| Structure (SMILES) | fluorescence change, negative = quenching | Potency |
| --- | --- | --- |
| CC(=O)c1cccc(Nc2ccc3cc(S(=O)(=O)N4CCC(C)CC4)ccc3n2)c1 | -2.64% (inactive) |  |
| COc1ccccc1NC(=O)c1cc(C2CC2)nc2c1c(C)nn2-c1ccc(C)cc1 | -0.295% (inactive) |  |
| O=C(Nc1ccc(F)cc1F)c1cnn(-c2ccc(F)cc2)c1-n1cccc1 | 0.454% (inactive) |  |
| CCOc1cc(NC(=O)c2ccco2)c(OCC)cc1NC(=O)COc1ccccc1 | 0.535% (inactive) |  |
| C=Cc1ccc(Cn2c(C(=O)O)c(CNC3CCCC3)c3ccc(C)cc32)cc1 | -1.04% (inactive) |  |
| Cc1c(Cl)cccc1NC(=O)C1CCCN(c2ncnc3onc(C)c23)C1 (stereo not drawn) | 1.28% (inactive) |  |
| Cc1cc(C)c(N)c(Cl)c1 | -1.53% [at 201 µM] (inactive) |  |
| O=C(c1ccco1)n1nc(-c2ccc(Cl)cc2)nc1NCc1ccccc1 | 2.98% (inactive) |  |
| CCN(CC)c1nn2c(=O)c(C(=O)NCCc3ccccc3)cnc2s1 | -5.51% (inactive) |  |
| O=C(Nc1nnc(S(=O)(=O)N2CCCc3ccccc32)s1)c1cccc(F)c1 | -0.796% (inactive) |  |
| CC1CCCN(c2nc3c(S(=O)(=O)c4ccc(C(C)C)cc4)nnn3c3ccsc23)C1 (stereo not drawn) | -1.97% (inactive) |  |
| Cc1cccc(Cc2c(C)nc3nc(SCc4ccccc4Cl)nn3c2C)c1 | -1.22% (inactive) |  |
| Cc1csc2nc(COC(=O)c3ccc(NC(=O)COc4ccccc4F)cc3)cc(=O)n12 | -0.21% (inactive) |  |
| O=C(Cn1c(=O)nc(-c2ccccc2)c2cc(Cl)ccc21)NCc1ccc(Cl)cc1 | -1.77% (inactive) |  |
| Cn1c(C(=O)Nc2cccc(C(F)(F)F)c2)cc2c(=O)n3ccccc3nc21 |  | 44.7 µM [quencher] (active) |
| CCOCCCNC(=O)c1c(NC(=O)Cc2coc3c(C)c(C)ccc23)sc2c1CCC2 | -22.2% (inactive) |  |
| COc1ccc(CCNC(=O)CCCCn2c(=O)c3ccccc3n(Cc3ccccc3C)c2=O)cc1OC | 10.7% (inactive) |  |
| CSc1ccccc1NC(=O)CCS(=O)(=O)c1nc(-c2cccs2)cc(C(F)(F)F)n1 | -0.205% (inactive) |  |
| O=C(CCn1c(=O)oc2ccccc21)Nc1ccon1 | -0.731% (inactive) |  |
| Cc1ccc(-c2noc(CSc3nnc(-c4ccc(Cl)cc4)n3C)n2)cc1 | 6.15% (inactive) |  |
| CCOc1ccccc1CNC(=O)C1CCCN(S(=O)(=O)c2ccc3c(ccn3C)c2)C1 (stereo not drawn) | -5.05% (inactive) |  |
| COc1cccc(CNC(=O)c2ccc3c(c2)sc2nc(-c4cccc(OC)c4)cn23)c1 | -4.52% (inactive) |  |

| Structure (SMILES) | fluorescence change, negative = quenching | Potency |
| --- | --- | --- |
| CCOc1cccc(NC(=O)c2ccc(F)c(S(=O)(=O)N(CC)c3cccc(C)c3)c2)c1 | -2.68% (inactive) |  |
| CC(C)(C)c1ccc(NC(=O)NCc2ccco2)cc1 | -4.34% (inactive) |  |
| COc1ccc(CNc2nc(-c3ccc(Cl)cc3)nn2S(=O)(=O)c2ccc(C)cc2)cc1 | -14.6% (inactive) |  |
| COc1c(O)c2c(=O)cc(OC)c3c4c(OC)cc(=O)c5c(O)c(OC)c6c(c(c1C[C@@](C)(O)[C@H]6C(C)=O)c23)c54 |  | 44.7 µM [fluorescent] (active) |
| O=C(COc1ccc(Cl)cc1)Nc1ccccc1OCc1cc(=O)n2ccccc2n1 | -2.29% (inactive) |  |
| CCn1cc(C(=O)N2CCN(c3cc(Cl)ccc3C)CC2)c(=O)c2cc(S(=O)(=O)N3CCCC3)ccc21 | -1.15% (inactive) |  |
| CCN(c1ccc(Cl)cc1)S(=O)(=O)c1nnc(NC(=O)c2ccco2)s1 | -8.1% (inactive) |  |
| O=C(Nc1ccc(N2CCOCC2)cc1)c1ccc2c(c1)OCO2 | -3.49% (inactive) |  |
| Cc1ccccc1OCCSc1nc2ccc(NC(=O)c3ccco3)cc2s1 | 7.51% (inactive) |  |
| COc1cccc(CNC(=O)Cc2csc3nc(-c4ccccc4)cn23)c1 | -5.57% (inactive) |  |
| CCCOc1ccc(N/C=C/C(=O)C(C)(C)C)cc1 | -7.71% (inactive) |  |
| COc1cc(OC)c(-n2c(C)cc(C=O)c2C)cc1Cl | 0.922% (inactive) |  |
| CC1CCN(S(=O)(=O)c2ccc3c(c2)N(CC(=O)NCc2ccccc2Cl)C(=O)CO3)CC1 | -0.255% (inactive) |  |
| CC1CN(C(=O)N2CCC(C(=O)NCc3ccco3)CC2)c2cc(Cl)ccc2O1 (stereo not drawn) | 8.47% (inactive) |  |
| O=C(Oc1ccc([N+](=O)[O-])cc1)c1ccc(Cl)c(S(=O)(=O)N2CCCCC2)c1 |  | 0.316 µM [quencher] (active) |
| Cc1nn(-c2ccc(F)cc2)c(-n2cccc2)c1C(=O)N1CCN(c2ccccc2)CC1 | -1.65% (inactive) |  |
| Cc1cc2oc(=O)cc(CN3CCN(S(=O)(=O)c4cccs4)CC3)c2cc1C(C)C |  | 7.08 µM [quencher] (active) |
| C[Si](C)(C)N[Si](C)(C)C | -1.52% [at 201 µM] (inactive) |  |
| O=C(NCC(c1ccc2c(c1)OCO2)N1CCN(c2ccccc2)CC1)C(=O)Nc1ccccc1F (stereo not drawn) | -23.7% (inactive) |  |
| COCCOC(=O)c1sc(=S)n(CCOC)c1N |  | 50.1 µM [fluorescent] (active) |
| O=S(=O)(c1ccc(C2CCCCC2)cc1)N1CCN(c2ccc(Cl)c(Cl)c2)CC1 | 1.08% (inactive) |  |
